Targets with a hit are over-represented here; the source holds about 7,900 in all. About 0.6% of all pairs of compound and target were hits.

Sequence of UniProt O75717 (O75717 whole entry, looked up): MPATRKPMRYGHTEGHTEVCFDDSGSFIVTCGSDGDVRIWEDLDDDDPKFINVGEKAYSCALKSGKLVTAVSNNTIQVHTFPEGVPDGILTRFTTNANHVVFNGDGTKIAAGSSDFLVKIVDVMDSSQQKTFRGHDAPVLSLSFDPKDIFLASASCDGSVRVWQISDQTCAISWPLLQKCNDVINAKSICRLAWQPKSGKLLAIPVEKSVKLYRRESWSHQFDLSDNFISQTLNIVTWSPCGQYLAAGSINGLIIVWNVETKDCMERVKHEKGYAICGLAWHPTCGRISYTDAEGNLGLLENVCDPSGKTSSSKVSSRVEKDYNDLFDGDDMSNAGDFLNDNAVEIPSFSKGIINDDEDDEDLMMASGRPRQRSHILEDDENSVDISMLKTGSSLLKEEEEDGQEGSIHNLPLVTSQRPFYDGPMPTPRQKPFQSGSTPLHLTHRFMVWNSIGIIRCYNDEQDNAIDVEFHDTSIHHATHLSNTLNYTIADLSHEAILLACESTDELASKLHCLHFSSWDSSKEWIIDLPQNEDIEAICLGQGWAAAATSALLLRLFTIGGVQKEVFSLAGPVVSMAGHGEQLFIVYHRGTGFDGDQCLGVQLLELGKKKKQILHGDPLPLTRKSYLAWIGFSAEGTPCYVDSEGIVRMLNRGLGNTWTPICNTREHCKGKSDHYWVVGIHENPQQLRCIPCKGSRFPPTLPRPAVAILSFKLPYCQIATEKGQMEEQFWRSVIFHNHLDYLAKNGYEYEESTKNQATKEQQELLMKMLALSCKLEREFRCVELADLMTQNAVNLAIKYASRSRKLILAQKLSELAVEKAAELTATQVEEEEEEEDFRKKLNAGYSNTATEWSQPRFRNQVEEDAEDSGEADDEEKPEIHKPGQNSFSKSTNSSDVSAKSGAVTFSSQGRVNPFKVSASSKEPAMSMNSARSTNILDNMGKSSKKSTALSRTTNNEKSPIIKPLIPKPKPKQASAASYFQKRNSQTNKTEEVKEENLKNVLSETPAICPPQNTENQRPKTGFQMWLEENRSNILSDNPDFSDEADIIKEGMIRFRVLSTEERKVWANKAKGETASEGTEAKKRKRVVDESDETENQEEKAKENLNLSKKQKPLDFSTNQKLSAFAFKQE
Sequence of UniProt Q9HAV4 (Q9HAV4 whole entry, looked up): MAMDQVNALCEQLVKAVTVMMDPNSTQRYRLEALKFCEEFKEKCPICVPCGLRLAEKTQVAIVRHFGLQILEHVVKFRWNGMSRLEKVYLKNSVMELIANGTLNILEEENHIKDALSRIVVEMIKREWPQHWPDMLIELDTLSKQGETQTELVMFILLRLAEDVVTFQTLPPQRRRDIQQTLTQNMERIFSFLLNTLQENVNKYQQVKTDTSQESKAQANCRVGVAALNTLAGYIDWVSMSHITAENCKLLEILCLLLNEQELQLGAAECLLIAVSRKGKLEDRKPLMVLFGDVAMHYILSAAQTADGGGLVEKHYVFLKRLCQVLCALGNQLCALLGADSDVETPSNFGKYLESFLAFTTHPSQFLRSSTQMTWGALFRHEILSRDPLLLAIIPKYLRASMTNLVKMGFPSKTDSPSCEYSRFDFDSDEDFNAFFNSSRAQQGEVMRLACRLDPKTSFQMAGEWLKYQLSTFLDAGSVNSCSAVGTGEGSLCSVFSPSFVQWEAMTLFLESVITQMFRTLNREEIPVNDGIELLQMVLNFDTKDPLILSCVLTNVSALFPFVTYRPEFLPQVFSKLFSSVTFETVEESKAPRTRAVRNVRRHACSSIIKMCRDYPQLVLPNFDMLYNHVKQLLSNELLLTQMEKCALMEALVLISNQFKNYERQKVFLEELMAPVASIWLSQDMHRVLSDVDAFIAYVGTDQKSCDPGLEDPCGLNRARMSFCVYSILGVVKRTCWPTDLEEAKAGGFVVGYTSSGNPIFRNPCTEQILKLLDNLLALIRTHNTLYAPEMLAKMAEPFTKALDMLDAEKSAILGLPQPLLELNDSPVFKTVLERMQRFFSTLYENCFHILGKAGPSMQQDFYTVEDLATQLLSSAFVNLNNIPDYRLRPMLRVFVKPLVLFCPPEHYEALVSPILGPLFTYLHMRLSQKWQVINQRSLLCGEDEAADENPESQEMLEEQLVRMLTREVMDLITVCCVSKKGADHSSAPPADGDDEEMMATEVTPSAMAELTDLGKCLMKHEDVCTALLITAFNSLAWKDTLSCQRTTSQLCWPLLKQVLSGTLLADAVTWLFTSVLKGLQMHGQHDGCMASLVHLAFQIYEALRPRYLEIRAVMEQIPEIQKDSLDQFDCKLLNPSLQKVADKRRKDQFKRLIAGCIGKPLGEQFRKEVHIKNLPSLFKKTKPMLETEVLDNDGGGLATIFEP
Sequence of UniProt Q7Z6J8 (Q7Z6J8 whole entry, looked up): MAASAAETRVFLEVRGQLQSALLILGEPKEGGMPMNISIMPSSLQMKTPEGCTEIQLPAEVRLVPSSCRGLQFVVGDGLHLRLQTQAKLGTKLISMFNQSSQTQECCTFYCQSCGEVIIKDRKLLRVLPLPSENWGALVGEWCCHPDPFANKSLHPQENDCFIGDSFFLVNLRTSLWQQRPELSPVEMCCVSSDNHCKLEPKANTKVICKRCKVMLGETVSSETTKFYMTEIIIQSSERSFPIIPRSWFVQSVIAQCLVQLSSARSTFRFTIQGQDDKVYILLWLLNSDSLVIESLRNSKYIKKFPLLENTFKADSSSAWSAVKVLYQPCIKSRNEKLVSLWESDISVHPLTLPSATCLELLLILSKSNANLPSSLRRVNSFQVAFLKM
Sequence of UniProt P54578 (P54578 whole entry, looked up): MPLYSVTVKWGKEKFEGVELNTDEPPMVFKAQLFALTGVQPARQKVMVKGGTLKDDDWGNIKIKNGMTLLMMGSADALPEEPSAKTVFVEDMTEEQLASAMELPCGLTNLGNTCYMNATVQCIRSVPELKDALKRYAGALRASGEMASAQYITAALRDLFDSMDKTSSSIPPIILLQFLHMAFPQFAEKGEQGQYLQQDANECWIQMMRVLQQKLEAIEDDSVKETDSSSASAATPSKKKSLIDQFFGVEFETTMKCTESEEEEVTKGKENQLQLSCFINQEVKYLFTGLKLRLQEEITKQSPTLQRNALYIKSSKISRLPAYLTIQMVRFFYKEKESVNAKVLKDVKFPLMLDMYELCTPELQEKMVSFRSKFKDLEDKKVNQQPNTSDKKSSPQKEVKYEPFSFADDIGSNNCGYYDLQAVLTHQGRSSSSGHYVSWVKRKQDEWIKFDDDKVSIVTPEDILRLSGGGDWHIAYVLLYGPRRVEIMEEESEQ
Sequence of UniProt Q9UL33 (Q9UL33 whole entry, looked up): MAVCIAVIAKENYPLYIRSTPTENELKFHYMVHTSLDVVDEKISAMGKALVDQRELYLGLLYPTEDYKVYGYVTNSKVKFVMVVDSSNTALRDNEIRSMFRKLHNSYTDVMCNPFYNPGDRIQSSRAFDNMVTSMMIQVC
Sequence of UniProt Q9Y385 (Q9Y385 whole entry, looked up): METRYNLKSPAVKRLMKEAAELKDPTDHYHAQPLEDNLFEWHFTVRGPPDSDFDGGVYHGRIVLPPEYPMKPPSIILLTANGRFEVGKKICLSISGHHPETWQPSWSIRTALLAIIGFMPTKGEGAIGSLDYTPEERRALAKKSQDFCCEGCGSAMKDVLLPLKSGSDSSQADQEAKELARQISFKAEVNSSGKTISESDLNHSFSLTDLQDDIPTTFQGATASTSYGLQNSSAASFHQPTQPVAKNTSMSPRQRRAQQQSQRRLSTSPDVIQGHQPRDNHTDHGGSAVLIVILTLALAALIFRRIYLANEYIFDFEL
Sequence of UniProt P21796 (P21796 whole entry, looked up): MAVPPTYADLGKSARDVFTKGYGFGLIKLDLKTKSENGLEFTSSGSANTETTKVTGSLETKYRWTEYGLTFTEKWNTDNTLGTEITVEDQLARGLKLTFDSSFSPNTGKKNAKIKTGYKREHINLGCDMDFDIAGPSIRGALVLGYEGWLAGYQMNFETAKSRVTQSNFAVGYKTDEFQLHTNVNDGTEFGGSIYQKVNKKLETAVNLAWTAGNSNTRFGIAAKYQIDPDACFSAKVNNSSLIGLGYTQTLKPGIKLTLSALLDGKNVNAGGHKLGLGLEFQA
Sequence of UniProt Q9NQH7 (Q9NQH7 whole entry, looked up): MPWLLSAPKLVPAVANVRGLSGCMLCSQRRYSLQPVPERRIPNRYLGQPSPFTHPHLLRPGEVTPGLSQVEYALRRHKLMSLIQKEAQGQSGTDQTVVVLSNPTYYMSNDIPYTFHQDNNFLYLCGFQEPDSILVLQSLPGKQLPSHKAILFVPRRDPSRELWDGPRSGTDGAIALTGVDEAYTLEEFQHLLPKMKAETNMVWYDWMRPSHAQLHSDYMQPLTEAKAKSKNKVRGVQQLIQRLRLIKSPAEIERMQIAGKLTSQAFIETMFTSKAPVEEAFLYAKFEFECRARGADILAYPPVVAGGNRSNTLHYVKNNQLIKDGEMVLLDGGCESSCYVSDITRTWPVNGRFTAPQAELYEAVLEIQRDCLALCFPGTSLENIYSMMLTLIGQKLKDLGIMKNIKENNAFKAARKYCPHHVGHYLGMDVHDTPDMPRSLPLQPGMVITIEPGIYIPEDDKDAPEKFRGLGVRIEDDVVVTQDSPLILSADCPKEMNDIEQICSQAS
Sequence of UniProt Q15629 (Q15629 whole entry, looked up): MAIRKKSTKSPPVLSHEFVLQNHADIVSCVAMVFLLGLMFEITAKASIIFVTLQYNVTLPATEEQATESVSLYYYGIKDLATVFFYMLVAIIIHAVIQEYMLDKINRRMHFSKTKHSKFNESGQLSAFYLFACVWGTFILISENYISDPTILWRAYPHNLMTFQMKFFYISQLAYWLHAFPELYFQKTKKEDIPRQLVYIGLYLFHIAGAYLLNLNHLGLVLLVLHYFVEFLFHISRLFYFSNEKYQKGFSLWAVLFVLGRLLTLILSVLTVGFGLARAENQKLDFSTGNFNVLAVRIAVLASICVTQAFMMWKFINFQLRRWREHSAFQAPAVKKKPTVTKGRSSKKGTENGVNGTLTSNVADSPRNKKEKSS
Sequence of UniProt Q9UDW1 (Q9UDW1 whole entry, looked up): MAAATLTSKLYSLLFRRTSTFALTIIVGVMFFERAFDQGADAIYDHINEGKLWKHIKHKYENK

Compound in the first assay: Cn1cc(-c2ccc3c(c2)CCN3C(=O)Cc2cccc(C(F)(F)F)c2)c2c(N)ncnc21
Description: log2 fold change, soluble protein after heating vs DMSO (PISA); higher = thermal stabilisation; K562 cells, 10 uM, 30 min; active = over 0.2 and 3.5 SD of the protein, either way, in both replicates (recomputed). An outline of the steps: (§1)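 For each measurement, 10 μM compound was applied for 30 min to K562 cells at 2×10^6 cells/mL. Aliquots were heated for 3 min across 48°C-58°C, pooled, and extracted in PBS with 0.5% NP-40 at 4°C; the supernatant after 21,000xg for 90 min was soluble protein. This was quantified by TMTpro 16plex LC-MS/MS with channel sums equalised, and thermal stability was reported relative to control samples from duplicates, on a log2 fold-change scale.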
With USP34 (UniProt Q70CQ2), the log2 fold change is -0.012 (inactive).

USP14 (UniProt P54578): the log2 fold change was -0.001 (inactive).

Take VPS51 (UniProt Q9UID3): the log2 fold change is -0.075 (inactive).

On to UBE2J1 (UniProt Q9Y385), for which the log2 fold change is -0.053 (inactive).

Turning to UBE3D (UniProt Q7Z6J8), the log2 fold change was 0.003 (inactive).

Regarding TRAM1 (UniProt Q15629), the log2 fold change was -0.07 (inactive).

Take TOP2A isoform 4 (UniProt P11388): the log2 fold change was -0.29 (inactive).

Consider XPNPEP3 (UniProt Q9NQH7), for which the log2 fold change was 0.092 (inactive).

Turning to TRAPPC2L (UniProt Q9UL33), the log2 fold change was -0.041 (inactive).

For XPO5 (UniProt Q9HAV4), the log2 fold change is 0.026 (inactive).

As for WDHD1 (UniProt O75717), the log2 fold change was 0.03 (inactive).

With VDAC1 (UniProt P21796), the log2 fold change was 0.02 (inactive).

Compound in a further assay: Cn1cc(-c2ccc3nnc(C(F)(F)c4ccc5ncccc5c4)n3n2)cn1
The assay is described as above. An outline of the steps:
as §1
With VTA1 (UniProt Q9NP79), the log2 fold change is 0 (inactive).

UBE4B isoform 4 (UniProt O95155): the log2 fold change is -0.011 (inactive).

As for USO1 isoform 2 (UniProt O60763), the log2 fold change was -0.003 (inactive).

Turning to VPS16 (UniProt Q9H269), the log2 fold change was 0.04 (inactive).

On to WAPL isoform 3 (UniProt Q7Z5K2), for which the log2 fold change is 0.096 (inactive).

For the target VTI1A (UniProt Q96AJ9), the log2 fold change is 0.01 (inactive).

As to VPS8 (UniProt Q8N3P4), the log2 fold change was -0.083 (inactive).

Turning to UFL1 (UniProt O94874), the log2 fold change was -0.007 (inactive).

On to UTP4 (UniProt Q969X6), for which the log2 fold change was -0.014 (inactive).

As for UTP14A (UniProt Q9BVJ6), the log2 fold change was -0.09 (inactive).

With UGGT1 (UniProt Q9NYU2), the log2 fold change was -0.001 (inactive).

Regarding VPS18 (UniProt Q9P253), the log2 fold change was 0.089 (inactive).

On to UBA6, for which the log2 fold change was -0.024 (inactive).

As to TMEM161A (UniProt Q9NX61), the log2 fold change is -0.025 (inactive).

For TNFRSF10A (UniProt O00220), the log2 fold change is -0.005 (inactive).

TRMT61A (UniProt Q96FX7): the log2 fold change is -0.016 (inactive).

For the target TRAPPC8 (UniProt Q9Y2L5), the log2 fold change was 0.004 (inactive).

UBE2S (UniProt Q16763): the log2 fold change is -0.037 (inactive).

For the target UBE2E3 (UniProt Q969T4), the log2 fold change is -0.004 (inactive).

As to UCHL5 (UniProt Q9Y5K5), the log2 fold change was 0 (inactive).

VTI1B (UniProt Q9UEU0): the log2 fold change is 0.037 (inactive).

As for TNPO1 (UniProt Q92973), the log2 fold change was 0.009 (inactive).

As to UQCR10 (UniProt Q9UDW1), the log2 fold change is 0.084 (inactive).

Take TMEM87B (UniProt Q96K49): the log2 fold change is -0.08 (inactive).

On to USP34 (UniProt Q70CQ2), for which the log2 fold change was 0.033 (inactive).

Regarding USP14 (UniProt P54578), the log2 fold change is -0.065 (inactive).

As for VPS51 (UniProt Q9UID3), the log2 fold change is -0.008 (inactive).

For the target UBE2J1 (UniProt Q9Y385), the log2 fold change is 0.003 (inactive).

In the case of UBE3D (UniProt Q7Z6J8), the log2 fold change is 0.013 (inactive).

As to TRAM1 (UniProt Q15629), the log2 fold change was 0.02 (inactive).

As to TOP2A isoform 4 (UniProt P11388), the log2 fold change is -0.324 (inactive).

For the target XPNPEP3 (UniProt Q9NQH7), the log2 fold change is -0.031 (inactive).

As for TRAPPC2L (UniProt Q9UL33), the log2 fold change was -0.111 (inactive).

Take XPO5 (UniProt Q9HAV4): the log2 fold change is 0.004 (inactive).

On to WDHD1 (UniProt O75717), for which the log2 fold change was 0.022 (inactive).

In the case of VDAC1 (UniProt P21796), the log2 fold change was 0.008 (inactive).

Compound in the next assay: Cn1cncc1[C@@](N)(c1ccc(Cl)cc1)c1ccc2c(c1)c(-c1cccc(Cl)c1)cc(=O)n2C [tipifarnib]
The assay is described as above. An outline of the steps:
as §1
Take VTA1 (UniProt Q9NP79): the log2 fold change was -0.109 (inactive).

As to UBE4B isoform 4 (UniProt O95155), the log2 fold change was -0.024 (inactive).

With USO1 isoform 2 (UniProt O60763), the log2 fold change is -0.068 (inactive).

VPS16 (UniProt Q9H269): the log2 fold change is -0.078 (inactive).

For WAPL isoform 3 (UniProt Q7Z5K2), the log2 fold change is -0.218 (inactive).

VTI1A (UniProt Q96AJ9): the log2 fold change is 0.081 (inactive).

Take VPS8 (UniProt Q8N3P4): the log2 fold change was -0.078 (inactive).

UFL1 (UniProt O94874): the log2 fold change is -0.052 (inactive).

UTP4 (UniProt Q969X6): the log2 fold change was 0.058 (inactive).

For UTP14A (UniProt Q9BVJ6), the log2 fold change was 0.089 (inactive).

As for UGGT1 (UniProt Q9NYU2), the log2 fold change is -0.026 (inactive).

As for VPS18 (UniProt Q9P253), the log2 fold change was -0.047 (inactive).

Take UBA6: the log2 fold change was -0.075 (inactive).

Turning to TMEM161A (UniProt Q9NX61), the log2 fold change is -0.165 (inactive).

With TNFRSF10A (UniProt O00220), the log2 fold change was -0.054 (inactive).

For TRMT61A (UniProt Q96FX7), the log2 fold change was 0.043 (inactive).

On to TRAPPC8 (UniProt Q9Y2L5), for which the log2 fold change is -0.013 (inactive).

Turning to UBE2S (UniProt Q16763), the log2 fold change is -0.072 (inactive).

With UBE2E3 (UniProt Q969T4), the log2 fold change was -0.131 (inactive).

Turning to UCHL5 (UniProt Q9Y5K5), the log2 fold change is -0.093 (inactive).

VTI1B (UniProt Q9UEU0): the log2 fold change was 0.085 (inactive).

Take TNPO1 (UniProt Q92973): the log2 fold change is -0.026 (inactive).

As for UQCR10 (UniProt Q9UDW1), the log2 fold change is 0.007 (inactive).

With TMEM87B (UniProt Q96K49), the log2 fold change is 0.069 (inactive).

USP34 (UniProt Q70CQ2): the log2 fold change is -0.134 (inactive).

USP14 (UniProt P54578): the log2 fold change was -0.067 (inactive).

On to VPS51 (UniProt Q9UID3), for which the log2 fold change is -0.095 (inactive).

With UBE2J1 (UniProt Q9Y385), the log2 fold change is -0.056 (inactive).

In the case of UBE3D (UniProt Q7Z6J8), the log2 fold change is -0.049 (inactive).

Take TRAM1 (UniProt Q15629): the log2 fold change is -0.152 (inactive).

With TOP2A isoform 4 (UniProt P11388), the log2 fold change is 0.104 (inactive).

On to XPNPEP3 (UniProt Q9NQH7), for which the log2 fold change is -0.065 (inactive).

For TRAPPC2L (UniProt Q9UL33), the log2 fold change is -0.111 (inactive).

In the case of XPO5 (UniProt Q9HAV4), the log2 fold change is -0.071 (inactive).

Consider WDHD1 (UniProt O75717), for which the log2 fold change is -0.041 (inactive).

On to VDAC1 (UniProt P21796), for which the log2 fold change is 0.017 (inactive).

The values are drawn from the supplement of paper PMC10849652.
